Results as given in PubChem BioAssay (Tox21).
Inconclusive results are not listed. Entries that show only a call come without a potency. Activity calls are given as the source filed them. Unless noted, the call rests on the fitted dose curve; in most records, active means well fitted curve in the direction sought with a large enough effect in the repeat runs; inconclusive means weak or mixed curves; inactive means no such curve, though single readings can be large; an effect the other way counts as inactive or inconclusive.

What was measured:
[1] = qHTS assay to identify small molecule antagonists of the vitamin D receptor (VDR) signaling pathway - cell viability counter screen (AID 743225); further: nearly all actives have a fitted effect of over 50% in size
Method in brief: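 VDR-bla HEK 293T cells, 4 h pre-incubation at 37C, then compound plus 1-alpha,25-dihydroxyvitamin D3 (3 nM final) for 16 h. After the beta-lactamase FRET read, CellTiter-Glo was added to the same wells; luminescence after 30 min at room temperature.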

[2] = qHTS assay to identify small molecule agonists of the NFkB signaling pathway (AID 1159509; active means well fitted curve in the direction sought with a large enough effect in the signal ratio in the repeat runs, not every such curve was filed as active; the % refers to the signal ratio; further: series mostly up to about 61 µM)
Method in brief: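 ME-180 NFkB-bla, 2,000 cells/well, overnight plating; cpd pinned in DMSO, 5 h 37 C; B/G FRET substrate 1.5 h RT; ex 405, em 460/530 nm.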

[3] = qHTS assay to identify small molecule agonists of the NFkB signaling pathway - cell viability counter screen (AID 1159515; calls by dose curve; further: series mostly up to about 61 µM; nearly all actives have a fitted effect of over 55% in size)
Method in brief: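 Luminescence from CellTiter-Glo (30 min, room temperature) gives viability, measured in the same wells as the beta-lactamase reporter read. Cells were NFkB-bla ME-180, 2,000 per well, treated 5 hr with compounds.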

[4] = qHTS assay to identify small molecule agonists of the endoplasmic reticulum stress response signaling pathway - cell viability counter screen (AID 1159517; calls by dose curve;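 further: HeLa cells carrying an ER stress response element beta-lactamase reporter; series mostly up to about 61 µM; nearly all actives have a fitted effect of over 50% in size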)
Method in brief: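 ESRE-bla HeLa cells, 1,500 per well, seeded overnight then treated with compounds for 5 hr at 37 C. After the beta-lactamase read, viability in the same wells is measured by CellTiter-Glo luminescence after 30 min at room temperature.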

[5] = qHTS assay to identify small molecule antagonists of the retinoid-related orphan receptor gamma (ROR-gamma) signaling pathway - cell viability counter screen (AID 1159520); further: nearly all actives have a fitted effect of over 50% in size; further: potency means the concentration at half of the fitted maximal effect
Method in brief: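 Tet-on ROR gamma CHO cells were given compounds for 2 hr, then doxycycline hyclate at 1 uM final, and incubated 16 hr at 37 C. Viability was measured as ATP content by CellTiter-Glo luminescence.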

[6] = biological target: Nuclear receptor ROR-gamma (Homo sapiens) (UniProt P51449); assay: qHTS assay to identify small molecule antagonists of the retinoid-related orphan receptor gamma (ROR-gamma) signaling pathway (AID 1159521; further: nearly all actives have a fitted effect of over 50% in size; further: potency means the concentration at half of the fitted maximal effect)
Method in brief: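 Tet-on RORγ CHO cells carrying a ROR response element–luciferase reporter were pretreated with compounds for 2 h, then induced with 1 uM (final) doxycycline hyclate for 16 h at 37 C. Antagonism was read as decreased ONE-Glo luminescence.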

[7] = qHTS assay to identify small molecule agonists of the AP-1 signaling pathway - cell viability counter screen (AID 1159525; calls by dose curve; further: nearly all actives have a fitted effect of over 55% in size)
Method in brief: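 AP-1-bla ME-180 cells in Opti-MEM with 0.5% dialyzed FBS, compound exposure 5 h at 37 C in 15-point titration. Viability read in the same wells as ATP content by CellTiter-Glo luminescence, normalised to tetra-n-octylammonium bromide and DMSO controls.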

[8] = qHTS assay to identify small molecule agonists of the AP-1 signaling pathway (AID 1159526; calls by dose curve)
[9] = qHTS assay to identify small molecule agonists of the RXR signaling pathway - cell viability counter screen (AID 1159529)
Method in brief: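 RXR-alpha-UAS-bla HEK 293T cells in medium with 2% charcoal-stripped FBS were preincubated 5 hr, then exposed to compounds for 16 hr at 37 C. Viability was read as CellTiter-Glo luminescence after 30 min at room temperature.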

[10] = qHTS assay to identify small molecule antagonists of the retinoid acid receptor (RAR) signaling pathway - cell viability counter screen (AID 1159551); further: nearly all actives have a fitted effect of over 35% in size
Method in brief: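 Luminescent ATP quantitation (CellTiter-Glo) gave cell viability in C3RL4 cells exposed to test chemicals for 6 h at 37 C alongside 1 uM final retinol.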

[11] = qHTS assay to identify small molecule antagonists of the retinoic acid receptor (RAR) signaling pathway (AID 1159552; further: nearly all actives have a fitted effect of over 50% in size; further: potency means the concentration at half of the fitted maximal effect)
Method in brief: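 RARE-luc C3RL4 cells; cpds + 1 uM (final) retinol, 6 hr, 37 C/5% CO2; luciferase reagent, 30 min RT, luminescence readout. Inhibitors of retinol-driven signal scored.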

[12] = qHTS assay to identify small molecule agonists of the retinoic acid receptor (RAR) signaling pathway (AID 1159553); further: potency means the concentration at half of the fitted maximal effect
Method in brief: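 Luminescence from a RARE-driven luciferase reporter in C3RL4 cells served as the read-out, measured after 30 min with detection reagent at room temperature. Compounds in DMSO were applied for 6 hr at 37 C following overnight seeding.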

[13] = qHTS assay to identify small molecule antagonists of the estrogen related receptor (ERR) signaling pathway from Tox21 library - cell viability counter screen (AID 1224834); further: nearly all actives have a fitted effect of over 30% in size
Method in brief: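 Fluorescence from CellTiter-Fluor gives the viability read-out, taken 30 min after reagent addition. Before that, ERR cells seeded 6 h earlier were incubated with compounds for 17.5 h at 37 C.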

[14] = qHTS assay to identify small molecule antagonists of the estrogen related receptor signaling pathway with the pleiotropic PPARgamma coactivator (PGC) cell viability counter screen (AID 1224822; further: series mostly up to about 46 µM)
Method in brief: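 Cells: PGC/ERR, 2,000/well, 1536-well format. Pre-incubation 6 h, 37 C/5% CO2. Compound exposure 17.5 h, 37 C. Detection: CellTiter-Fluor, 30 min, fluorescence.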

[15] = biological target: Retinoic acid receptor RXR-alpha (Homo sapiens) (UniProt P19793); assay: qHTS assay to identify small molecule agonists of the RXR signaling pathway (AID 1159527; calls by dose curve; further: nearly all actives have a fitted effect of over 35% in size; further: potency means the concentration at half of the fitted maximal effect)
Sequence of Retinoic acid receptor RXR-alpha (Homo sapiens) (P19793 whole entry, looked up): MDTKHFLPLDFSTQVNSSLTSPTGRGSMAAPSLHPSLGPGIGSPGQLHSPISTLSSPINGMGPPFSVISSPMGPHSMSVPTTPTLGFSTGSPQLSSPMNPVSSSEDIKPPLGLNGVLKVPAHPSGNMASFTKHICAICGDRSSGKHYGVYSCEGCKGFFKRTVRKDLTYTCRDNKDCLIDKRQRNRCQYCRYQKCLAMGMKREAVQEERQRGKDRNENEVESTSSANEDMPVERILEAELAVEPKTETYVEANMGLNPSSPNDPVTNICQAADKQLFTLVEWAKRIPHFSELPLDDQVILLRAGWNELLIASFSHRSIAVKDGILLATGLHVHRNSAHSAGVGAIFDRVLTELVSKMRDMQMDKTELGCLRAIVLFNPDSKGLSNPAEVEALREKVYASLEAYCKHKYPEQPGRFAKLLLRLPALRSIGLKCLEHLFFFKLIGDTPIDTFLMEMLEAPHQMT
Method in brief: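 GeneBLAzer RXR-alpha-UAS-bla HEK 293T cells in medium with 2% charcoal-stripped FBS, pre-incubated 5 hr at 37 C, then exposed to compounds 16 hr. Beta-lactamase reporter read by FRET substrate, 2 hr room temperature, 460/530 nm emission.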

Row | Compound | Potency [1] | outcome [2] | Potency [3] | Potency [4] | Potency [5] | Potency [6] | Potency [7] | outcome [8] | Potency [9] | Potency [10] | Potency [11] | Potency [12] | Potency [13] | outcome [14] | Potency [15]
1 | CCCCOC(=O)CCCCC(=O)OCCCC | inactive | inactive | inactive | inactive | inactive | inactive | inactive | inactive | inactive | inactive | inactive | inactive | inactive |  | 
2 | O=[N+]([O-])C1(Br)COCOC1 | inactive | inactive | inactive | inactive | 24.3 µM (active) | 24.3 µM (active) | inactive | inactive |  |  | 43.3 µM (active) |  |  |  | 
3 | CCCC(=O)OC(=O)CCC | inactive | inactive | inactive | inactive | inactive | inactive | inactive | inactive | inactive | inactive | inactive | inactive | inactive |  | 
4 | O=C(O)/C=C/c1ccc(O)c(O)c1 | inactive | inactive | inactive | inactive | inactive | inactive | inactive | inactive | inactive | inactive |  | inactive | inactive | inactive | 
5 | CCCc1nc2c(C)cc(-c3nc4ccccc4n3C)cc2n1Cc1ccc(-c2ccccc2C(=O)O)cc1 | inactive | inactive | inactive | inactive | inactive | inactive | inactive | inactive |  | inactive | inactive | inactive |  |  | 
6 | CCC(=O)OCc1ccc(OC)cc1 |  | inactive | inactive | inactive | inactive | inactive | inactive | inactive | inactive | inactive | inactive | inactive | inactive |  | 
7 | CC(=O)OCCC(C)CC(C)(C)C (stereo not given) | inactive | inactive | inactive | inactive | inactive | inactive | inactive | inactive | inactive |  |  |  | inactive |  | 11 µM (active)
8 | O=C(O)CCC(=O)c1ccc(-c2ccccc2)cc1 | inactive | inactive | inactive | inactive | inactive | inactive | inactive | inactive | inactive | inactive | inactive | 11.9 µM (active) | inactive |  | 
9 | CCCCCCCCCCCCCCCCCC(=O)OCC(CC)CCCC (stereo not given) | inactive | inactive | inactive | inactive | inactive | inactive | inactive | inactive | inactive |  | inactive | inactive | inactive |  | inactive
10 | O=C(O)CCCc1c[nH]c2ccccc12 | inactive | inactive | inactive | inactive | inactive | inactive | inactive | inactive | inactive | inactive |  |  | inactive |  | 
11 | NC(=O)CCCCC(N)=O | inactive | inactive | inactive | inactive | inactive | inactive | inactive | inactive | inactive |  |  |  | inactive |  | inactive
12 | CCCCCCCCCCCCCC(=O)OCC(O)CO (stereo not given) |  | inactive | inactive | inactive | inactive | inactive | inactive | inactive |  |  | inactive | inactive | inactive |  | 
13 | COc1ccc(-n2nc(C(F)F)cc2-c2ccc(S(C)=O)cc2)cc1 (stereo not given) | inactive | inactive | inactive | inactive | inactive | inactive | inactive | inactive | inactive | inactive |  | inactive | inactive |  | 
14 | FC(F)(F)C(F)(F)C(F)(F)C(F)(F)CCI |  | inactive | inactive | inactive | inactive | inactive | inactive | inactive | inactive |  |  | inactive | inactive |  | inactive
15 | O=C(O)c1cccc(C[C@@H]2COc3ccc(OCc4nc5cc(F)ccc5s4)cc3[C@@H]2O)c1 | inactive | inactive | inactive | inactive | inactive | inactive | inactive | inactive | inactive | inactive |  |  | inactive |  | 
16 | SCCc1cnccn1 | inactive | inactive | inactive | inactive | inactive | inactive | inactive | inactive |  | inactive |  |  | inactive |  | inactive
